# Laboratory results from PubChem BioAssay AID623877 (Johns Hopkins Ion Channel Center, 2012).
# About 1,000 (0.29%) of roughly 340,000 compounds were called active. The sample holds actives, similar compounds and a random draw of the others, so the mix is not that of the screen.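 The calls were made as follows: active = fluorescence-ratio B-score plate-corrected deviation score at least 3 library SD below zero, with starting fluorescence score within 5 deviations; inactive = the rest.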
# Molecular target: Anoctamin-1 (Mus musculus) (UniProt Q8BHY3)
# Sequence (Q8BHY3 whole entry, looked up): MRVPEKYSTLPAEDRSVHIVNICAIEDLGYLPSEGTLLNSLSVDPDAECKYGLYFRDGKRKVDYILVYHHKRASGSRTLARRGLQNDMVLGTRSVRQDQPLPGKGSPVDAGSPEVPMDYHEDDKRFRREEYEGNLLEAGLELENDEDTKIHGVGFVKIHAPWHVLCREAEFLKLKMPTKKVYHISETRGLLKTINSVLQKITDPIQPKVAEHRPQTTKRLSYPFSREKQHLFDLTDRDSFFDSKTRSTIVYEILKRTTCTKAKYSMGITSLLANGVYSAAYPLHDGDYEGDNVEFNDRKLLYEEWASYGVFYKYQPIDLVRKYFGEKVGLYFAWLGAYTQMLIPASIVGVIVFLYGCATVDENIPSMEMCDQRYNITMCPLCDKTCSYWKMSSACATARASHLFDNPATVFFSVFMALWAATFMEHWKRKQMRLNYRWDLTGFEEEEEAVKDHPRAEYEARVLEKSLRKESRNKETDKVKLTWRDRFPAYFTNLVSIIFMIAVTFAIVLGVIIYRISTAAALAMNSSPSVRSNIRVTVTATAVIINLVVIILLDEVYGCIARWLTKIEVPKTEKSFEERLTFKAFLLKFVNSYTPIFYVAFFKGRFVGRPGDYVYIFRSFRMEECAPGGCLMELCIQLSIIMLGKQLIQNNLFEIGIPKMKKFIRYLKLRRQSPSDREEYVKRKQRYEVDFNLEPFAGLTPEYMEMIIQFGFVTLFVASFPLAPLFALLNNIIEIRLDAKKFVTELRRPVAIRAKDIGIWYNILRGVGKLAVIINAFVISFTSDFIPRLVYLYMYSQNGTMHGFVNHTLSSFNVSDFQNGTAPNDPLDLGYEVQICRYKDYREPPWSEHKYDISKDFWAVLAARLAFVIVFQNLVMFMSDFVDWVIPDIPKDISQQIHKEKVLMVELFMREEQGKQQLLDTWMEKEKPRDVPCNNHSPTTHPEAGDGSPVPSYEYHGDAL
# Experiment: mouse ANO1 channel activation – cell-based, HTS, primary screen (AID 623877);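 as to B-score: channel opened by trigger with iodide after compound preincubation; score built on the fluorescence ratio of max minus min over baseline; more negative score means more quench and so TMEM16A activation or potentiation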
# Conditions: HEK293 TMEM16A/YFP-H148Q/I152L, iodide quench fluorescence, at 10 µM; hits give low values
row,Compound,B-score
1,C=CC(COCc1ccccc1)N(CC(=O)OC)S(=O)(=O)c1cc(Br)ccc1OC (centres undefined),inactive
2,CCC(C)n1[nH]c(=O)cc1N (centres undefined),inactive
3,O=C(NNC(=S)NC(=O)c1cn(-c2ccccc2)nc1-c1ccccc1)c1ccncc1,-5.25 (active)
4,COc1ccc(-c2cc(C(=O)N3CCN(c4ccc(F)cc4)CC3)no2)cc1,inactive
5,O=C(CN1CCCSc2ccccc21)N1CCN(S(=O)(=O)c2cccc(F)c2)CC1,-45.3 (active)
6,S=c1nc2ccccc2c2nc(-c3cccnc3)[nH]n12,inactive
7,COc1ccc(COC(=O)NC(C(=O)O)c2ccccc2)cc1 (centres undefined),-15.7 (active)
8,CCN(CCCCOC(=O)c1ccc(OC)c(OC)c1)C(C)Cc1ccc(OC)cc1 (centres undefined),-9 (active)
9,Cc1cccc(NC(=S)Nc2ccc(Cl)c(Cl)c2)c1,inactive
10,Cc1c(C(=O)NNC(=O)c2ccncc2)oc2ccccc12,inactive
11,CC[C@@H]1CCCCc2ccccc2[C@@H](C(=O)C[C@H](O)CC(C)=O)OC1=O,inactive
12,CCOC(=O)c1ccccc1NC(=O)COC(=O)CCC(=O)N1CCOCC1,inactive
13,Cc1cc(C)c2c(c1)cc(C)c1nnc(SCC(=O)Nc3cc(C)on3)n12,inactive
14,CC(C)N(Cc1nnc(-c2ccc(Cl)cc2)o1)C(=O)C1=COCCO1,inactive
15,O=C1c2cccc3cccc(c23)N1CN1CCN(c2ccccn2)CC1,inactive
16,C/C(=N\NS(=O)(=O)c1cccc([N+](=O)[O-])c1)c1cc2ccccc2o1,inactive
17,C=CC(COCc1ccccc1)N(Cc1ccccc1)S(=O)(=O)c1ccccc1Br (centres undefined),-4.97 (active)
18,CC(C)N(Cc1ccccc1)C(=O)COC(=O)c1cnccn1,inactive
19,Cc1ccccc1-n1c(SCC(=O)NCc2cccs2)nnc1-c1ccncc1,-9.87 (active)
20,O=C(c1ccc2c(c1)N(Cc1ccc(F)cc1)C(=O)c1ccccc1S2(=O)=O)N1CCN(c2ccccn2)CC1,-4.74 (active)
21,Cc1cc(-c2ccc(C)c(S(=O)(=O)Nc3ccc(S(N)(=O)=O)cc3)c2)on1,inactive
22,CC(OC(=O)CCCc1c[nH]c2ccccc12)C(=O)Nc1ccc(S(N)(=O)=O)cc1 (centres undefined),inactive
23,COC(=O)C[n+]1cccc2ccccc21,-8.8 (active)
24,CCn1c(COc2ccccc2)nnc1SCC(=O)Nc1ccc2c(c1)OCCO2,-32.9 (active)
25,COc1ccc(Cn2c(=O)cc(C)[nH]c2=S)cc1,inactive

row,Compound,B-score
1,COc1ccc(S(=O)(=O)N2CCCC2)c(C)c1C,inactive
2,Cc1cccc(Oc2c([N+](=O)[O-])c(=O)n(C)c3ccccc23)c1,inactive
3,C=C(Cl)COC(=O)C1C2C=CC(C2)C1C(=O)O (centres undefined),inactive
4,CC(=O)Oc1ccc(OC(C)=O)c2c1C1C=CC2CC1,inactive
5,CCc1ccc(-c2cc(C)no2)cc1S(=O)(=O)NCCc1ccc(S(N)(=O)=O)cc1,-4.67 (active)
6,Cc1ccccc1NC(=O)c1nn(-c2ccc(F)c(F)c2)ccc1=O,inactive
7,CCc1nnc(NC(=O)CSc2nc(SC)ns2)s1,inactive
8,CC(C)(C)Nc1nc(-c2ccccn2)nc2ccccc12,inactive
9,O=C(CCl)N(Cc1cccc([N+](=O)[O-])c1)c1cccc(Cl)c1,inactive
10,COc1ccc(S(=O)(=O)NC(C)C(=O)Nc2cccc([N+](=O)[O-])c2)cc1 (centres undefined),inactive
11,CN(C)S(=O)(=O)c1ccc(N2CCCC2)c(C(=O)NCc2ccccc2)c1,inactive
12,C#CCOCCOCCOCCNc1nc(N2CCN(C(=O)C(Cc3ccc(O)cc3)n3cc(C(N)CC(C)C)nn3)CC2)nc(N2CCN(C(=O)C(Cc3ccc(O)cc3)n3cc(C(N)C(C)CC)nn3)CC2)n1 (centres undefined),inactive
13,O=C(OCC(=O)N1CCN(C(=O)c2ccco2)CC1)c1cccc(O)c1,inactive
14,CN(CCN1CCOCC1)Cc1nc(-c2ccc3c(c2)OCO3)no1,-6.61 (active)
15,CCN(CC)S(=O)(=O)c1ccc(NC(=O)c2cccnc2Cl)c(NC(=O)c2cccnc2Cl)c1,-8.41 (active)
16,COc1ccc(CCCc2nnc(SCc3nc4ccccc4c(=O)[nH]3)n2C)cc1,inactive
17,COc1ccc(C(=O)N(C)Cc2ccc(OC)c(OC)c2OC)cc1S(=O)(=O)N1CCOCC1,inactive
18,O=C(Cc1ccc(Br)cc1)NCCN1CCOCC1,inactive
19,COc1ccc(OC)c(Nc2nc3ccccc3n3cnnc23)c1,inactive
20,Cc1ccc2c(c1)C(c1ccccc1)N(C(=O)c1ccc(S(=O)(=O)N3CCOCC3)cc1)CC(=O)N2 (centres undefined),inactive
21,C=CCC[C@H](Cc1ccc(F)cc1)C(=O)OC[C@H](C)NC(=O)[C@H](CC=C)CC(=O)N(CCO)Cc1ccccc1,inactive
22,CCn1cc(CNC(=O)c2cc([N+](=O)[O-])c(C)c([N+](=O)[O-])c2)cn1,inactive
23,O=C1c2ccccc2C(=O)N1CCCCCCN1C(=O)c2ccccc2C1=O,inactive
24,N#Cc1c(NC(=O)CCCN2C(=O)c3ccccc3C2=O)oc(-c2ccccc2)c1-c1ccccc1,-21.8 (active)
25,CCC(C)NC(=O)CCCc1ccccc1 (centres undefined),inactive

row,Compound,B-score
1,COc1ccc(N2CCN(C(=S)Nc3ccc(S(N)(=O)=O)cc3)CC2)cc1,inactive
2,CCN1CCN(C(=O)C2CCCN(S(=O)(=O)c3ccc(OC)c(OC)c3)C2)CC1 (centres undefined),inactive
3,COc1ccc(NC(=O)Cn2nnc(C(=O)NCCc3ccc(OC)c(OC)c3)c2N)cc1,inactive
4,CCOc1ccccc1NC(=S)NC(=O)CCc1ccccc1,inactive
5,O=C(COc1ccc(NC(=O)c2ccccc2[N+](=O)[O-])cc1)c1ccc(F)cc1,inactive
6,O=C(CC(O)(C(F)(F)F)C(F)(F)F)Nc1ccc(Cl)c(Cl)c1,-12.9 (active)
7,CC(C[N+](C)(C)C)OC(N)=O (centres undefined),inactive
8,Cc1cc(C)n2nc(C(=O)N(C)C(c3ccccc3)c3ccccc3)nc2n1,inactive
9,Oc1c(Cl)cc(Cl)c(Cl)c1Cc1c(O)c(Cl)cc(Cl)c1Cl,-5.49 (active)
10,O=C(NCc1ccco1)C1CCCN(S(=O)(=O)c2cnc[nH]2)C1 (centres undefined),-16.8 (active)
11,COc1cc(C(=O)Nc2oc(-c3ccccc3)c(-c3ccccc3)c2C#N)cc(OC)c1OC,inactive
12,CCOCCCNC(=S)N1CCC(NC(=O)C2CCCCC2)CC1,inactive
13,O=C(Nc1cccc([N+](=O)[O-])c1)Nn1cnnc1,inactive
14,O=C(CCc1nnc2ccc(NCCCN3CCCC3=O)nn12)NCc1ccccc1Cl,inactive
15,CCOC(=O)c1cc(NC(=O)c2ccc(Cl)cc2)c(=O)oc1-c1ccccc1,inactive
16,CC1=CC(=NNS(=O)(=O)c2ccc([N+](=O)[O-])cc2)CC(C)(C)C1,inactive
17,Cc1ccc(CSCC(=O)N(C)CC(=O)Nc2ccc(C)cc2)cc1,inactive
18,COc1ccc(C(=O)OCC(=O)NCC2CCCCC2)cc1S(=O)(=O)N1CCCc2ccccc21,inactive
19,O=C(NCCN1CCCC(O)C1)c1cc(COc2c(F)cccc2F)on1 (centres undefined),inactive
20,CN(C(=O)c1cccc(NC(=O)Cc2ccc(NC(=O)C3CCCN(C(=O)C4CCCC4)C3)cc2)c1)C1CCC1 (centres undefined),inactive
21,Cc1ccc(CNC(=O)c2cccnc2Cl)cc1,inactive
22,CCOc1cc(C(=O)N(Cc2ccccc2)c2ccc(C)cc2)ccc1OCC(=O)N1CCOCC1,inactive
23,C=CCSc1nnc(N2C(=O)C(O)=C(C(=O)c3ccco3)C2c2ccc(F)cc2)s1 (centres undefined),-5.81 (active)
24,COc1ccc(C(=O)OCC(=O)NCCCc2ccccc2)cc1OC,inactive
25,Cc1ccccc1OCCC(=O)OCC(=O)NCCc1ccc(S(N)(=O)=O)cc1,inactive

row,Compound,B-score
1,O=C(c1ccc2c(c1)C(=O)N(c1ccc(Cl)cc1)C2=O)N1CCN(c2ccccn2)CC1,inactive
2,Cc1ccc(OCCCC(=O)Nc2ccc3c(c2)OCCO3)cc1,inactive
3,COc1cccc(NC(=O)CN(C)C(=O)c2cc(C3CC3)nn2-c2ccccc2)c1,inactive
4,CCc1ccc(NC(=O)Cn2nnc(C(=O)NCc3ccc(OC)cc3)c2N)cc1,-25.9 (active)
5,N#CCC(=O)N/N=C/c1ccc(SCC(=O)Nc2ccccc2)o1,inactive
6,Cc1cnc(CN(C)C(=O)CC2C(=O)NCCN2Cc2cccc(F)c2F)[nH]1 (centres undefined),inactive
7,CC1C(=O)NC(=O)C1c1ccccc1 (centres undefined),inactive
8,CC(Sc1nnnn1C1CCCCC1)C(=O)O (centres undefined),inactive
9,CSc1ccc(CNCCN2CCOCC2)cc1,-9.5 (active)
10,COc1ccc(CN2C(=O)C(C)S/C2=N/N=C/c2ccco2)cc1 (centres undefined),inactive
11,CC(C)[C@H](NC(=O)OCc1ccccc1)C(=O)OCc1ccccc1,inactive
12,Cc1ccc(-c2csc(C(C#N)=C(O)CN3CCN(C(=O)c4ccco4)CC3)n2)cc1,inactive
13,Cc1cc(S(=O)(=O)NCC(C)C)ccc1OCC(=O)NC1CC1,inactive
14,COc1ccc(-n2c(SCC(=O)NCc3cccs3)nnc2-c2ccoc2C)cc1,inactive
15,O=[N+]([O-])c1ccc(NS(=O)(=O)c2ccccc2)c(Cl)c1,inactive
16,CCOc1ccccc1-n1c(SCC(=O)NCc2ccco2)nnc1-c1ccncc1,inactive
17,NC(=O)c1ccc(NC(=O)COC(=O)c2c3c(nc4ccccc24)/C(=C\c2ccc4c(c2)OCO4)CCC3)cc1,-6.02 (active)
18,CCCOC(=O)CC1C(=O)NCCN1Cc1ccc(F)cc1 (centres undefined),inactive
19,Cc1ccc(-c2nn(-c3ccccc3)cc2C(=O)NC2CCC(O)CC2)cc1 (centres undefined),inactive
20,COc1ccc(Cl)cc1NC(=O)Cn1nc(-c2ccc(C)cc2)n(C)c1=S,inactive
21,COc1ccc(CNC(=O)c2nnn(CC(=O)Nc3cc(C)cc(C)c3)c2N)cc1,inactive
22,CCNC(=O)N1CCCC(C(=O)c2ccc(-c3ccccc3)cc2)C1 (centres undefined),inactive
23,Cc1ccc(NC(=O)Cc2nc(COC(=O)C(C)NS(=O)(=O)c3ccc(C)cc3)cs2)cc1 (centres undefined),-5.62 (active)
24,O=C(C1CCC1)N1CCN(S(=O)(=O)c2ccc([N+](=O)[O-])cc2)CC1,inactive
